Measured values published in PubChem BioAssay (NCATS).
Records with an inconclusive call do not appear. Unmarked numbers belong to inactive results. Active and inactive are the calls of the source. The call rests on the fitted dose curve; in most records, active means well fitted activation curve with a large enough effect; inconclusive means small, poorly fitted or top-dose-only effect; inactive means no such curve, though single readings can be large or run the other way.

target: Cellular tumor antigen p53 (Homo sapiens) (UniProt P04637); assay: Primary qHTS for small molecule compounds that upregulate eGFP-tagged delta133p53alpha (in N-terminal) cells. (AID 2060322); conditions: NCI-H358 eGFP-delta133p53alpha fluorescence, 24 h; activation: hits give high values; further: nearly all actives have a fitted effect of over 75% in size;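 on activation: series mostly up to about 56 µM; 0% = DMSO vehicle and 100% = reference activator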
Summary of the method: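 NCI-H358 cells pre-induced 24 h with 10 ng/ml doxycycline to express N-terminal eGFP-delta133p53alpha, then dosed 24 h at 37C without doxycycline; fixed, Hoechst-stained, GFP intensity by laser scanning cytometry, normalized to DMSO (0%) and 57.5 uM 5-azacytidine (100%).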
Potency means the concentration at half of the fitted maximal effect.

Cellular tumor antigen p53 (Homo sapiens), sequence (P04637 whole entry, looked up): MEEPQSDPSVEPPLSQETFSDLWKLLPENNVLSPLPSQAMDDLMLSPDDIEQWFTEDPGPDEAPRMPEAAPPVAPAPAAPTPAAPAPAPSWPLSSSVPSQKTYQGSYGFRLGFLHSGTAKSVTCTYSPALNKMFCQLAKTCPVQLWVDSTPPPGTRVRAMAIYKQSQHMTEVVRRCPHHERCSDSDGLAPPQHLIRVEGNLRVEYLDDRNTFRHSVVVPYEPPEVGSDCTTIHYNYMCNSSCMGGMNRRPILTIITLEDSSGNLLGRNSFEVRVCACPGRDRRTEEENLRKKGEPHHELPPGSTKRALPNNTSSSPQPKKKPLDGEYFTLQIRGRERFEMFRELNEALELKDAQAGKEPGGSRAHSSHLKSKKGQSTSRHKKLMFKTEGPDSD

First: OCCOCCN1CCN(C2=Nc3ccccc3Sc3ccccc32)CC1
Second: O=C(O)c1ccc(OCCN2CCCCC2)cc1
The activation of the first is higher: 7.53% for the first, -14.1% for the second.

First: NCCNCCNCCN
Second: CC(C)=CCNc1ncnc2c1ncn2[C@@H]1O[C@H](CO)[C@@H](O)[C@H]1O
The activation of the first is higher: -9.6% for the first, -20.9% for the second.

First: CC(=CC(=O)Nc1ccccc1C(=O)O)c1ccc2ccccc2c1
Second: O=C(OCc1ccccc1)c1ccc(O)cc1
The activation of the first is lower: -15.6% for the first, -15.3% for the second.

Going from `O=C(NCN1CCOCC1)c1cnccn1` to `Cc1cccc(C)c1NC(=O)CN1CCCCCC1`, the activation rises from -15.3% to 6.69%.

First: OC(CCN1CCCC1)(c1ccccc1)C1CCCCC1 (stereo not drawn)
Second: O=C(O)C[C@H](O)C[C@H](O)C=Cc1c(C2CC2)nc2ccccc2c1-c1ccc(F)cc1
The activation of the first is higher: 20.1% for the first, -5.06% for the second.

First: COc1ccc(-c2cc(=S)ss2)cc1
Second: Cc1ccc2c(Br)cc(Br)c(O)c2n1
The activation of the first is higher: -4.18% for the first, -18.4% for the second.

Compared with `CC(C)(C)[C@H](NC(=O)c1ccc(N)c(Cl)c1)C(=O)N1CCC[C@@H]1C(=O)N[C@H](C#N)CC(=O)O`, `COC(=O)C=CC(=O)OC` is lower in activation: -1.07% for the first, -16.5% for the second.

First: Cc1ncc([N+](=O)[O-])n1C
Second: CC(C)OP(=O)(CP(=O)(OC(C)C)OC(C)C)OC(C)C
The activation of the first is higher: -0.565% for the first, -4.18% for the second.

In the case of `O=C1NC(=O)C(c2c[nH]c3ccccc23)=C1c1c[nH]c2ccccc12`, the Potency is reported as 27.3 µM (active).
With `CCCCC(CC)CN=C(N)NC(N)=NCCCCCCN=C(N)NC(N)=NCC(CC)CCCC` (stereo not drawn) the Potency was 13.8 µM (active).
